High-throughput results as filed in PubChem.
LmPK inhibitor: qHTS Assay for Inhibitors of Leishmania Mexicana Pyruvate Kinase (LmPK). Potency, µM (top dose mostly 57.5 µM), for the others: at the top dose activity change, negative = inhibition, actives largely listed as inhibitors. Q27686. actives 0.37% (n = 290,000). purified LmPK, Kinase-Glo ATP luminescence, 1 h. AID 1721, 2009
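Screened at intermediate enzyme activity to detect both inhibitors and activators: LmPK at 0.1 nM, with a 0.5 nM enzyme column as activation reference. PEP 0.5 mM, ADP 0.1 mM; ATP detected by luminescence after 1 h.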
TbPYK inhibitor: qHTS of Trypanosoma Brucei Inhibitors. pyruvate kinase (Trypanosoma brucei), Q57TT1. TbPYK enzyme, Kinase-Glo Plus ATP luminescence, 45 min. Potency, µM (top dose mostly 76.8 µM), without a hit: at the highest dose activity, negative = inhibition, hits mostly inhibitors. actives 0.12% (n = 410,000). AID 624173, 2012; further: nearly all actives have a fitted effect of over 50% in size
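Luminescence from Kinase-Glo Plus, added after a 45-minute room-temperature reaction, served as the end-point read-out. The enzyme and substrate were preincubated with compound before ADP (130 uM final) initiated turnover. Concentration-effect curves came from normalized qHTS data.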
RE007 growth inh: qHTS Assay for Inhibitors of the HIV-1 protein Vpr. Potency, µM (series often up to 92.2 µM), inactives show top-dose activity change, negative = less growth, most hits filed as inhibitors. AID 651644, 2012. S. pombe RE007 Vpr strain, BacTiter-Glo ATP luminescence, 24 h. actives 0.21% (n = 360,000); active means well fitted falling curve with a large enough effect; inconclusive means small, poorly fitted or top-dose-only effect; inactive means no such curve, though single readings can be large or run the other way; further: nearly all actives have a fitted effect of over 50% in size
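Fission yeast strain RE007, carrying one chromosomally integrated HIV-1 vpr copy, was seeded at OD 0.01 in PMG+AL medium with 23 nL pinned compound. After 24 h at 30 °C and 99% humidity, viability was read by BacTiter-Glo luminescence.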
Giardia FBPA inh-1: qHTS Assay for Inhibitors of Fructose-1,6-bisphosphate Aldolase from Giardia Lamblia | A8B2U2 | purified Giardia FBPA | Potency, µM (doses to about 59.6 µM), for inactives: top-dose activity, negative = inhibition, actives largely listed as inhibitors | actives 0.71% (n = 290,000) | AID 2451, 2010; further: nearly all actives have a fitted effect of over 55% in size
Target sequence (A8B2U2 whole entry, looked up): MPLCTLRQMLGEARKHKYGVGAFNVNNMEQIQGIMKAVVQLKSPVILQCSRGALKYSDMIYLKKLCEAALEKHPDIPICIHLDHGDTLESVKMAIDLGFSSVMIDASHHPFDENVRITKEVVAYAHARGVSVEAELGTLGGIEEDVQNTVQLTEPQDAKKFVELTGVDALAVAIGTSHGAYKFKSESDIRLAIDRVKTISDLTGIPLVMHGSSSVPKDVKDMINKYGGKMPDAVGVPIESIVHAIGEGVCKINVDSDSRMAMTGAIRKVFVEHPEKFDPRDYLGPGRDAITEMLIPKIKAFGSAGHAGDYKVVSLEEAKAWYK
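Giardia FBPA (40 nM reagent) was preincubated 10 min at RT with compound (up to 57.5 uM final), then substrate plus GAPDH/TPI/NAD/arsenate coupling system with diaphorase/resazurin was added; resorufin fluorescence (525/598 nm) was read after 20 min.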
Giardia growth: qHTS Assay for Inhibitors of Fructose-1,6-bisphosphate Aldolase from Giardia Lamblia: Giardia lamblia growth inhibition; shares compounds with Giardia FBPA inh-1; Giardia lamblia trophozoite growth inhibition; Potency, µM (titrated, usually from 57.5 µM), inactives show top-dose activity change, negative = inhibition, most hits filed as inhibitors; actives 5% (n = 1,500);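 further: trophozoites exposed to compound for 48 h at 37 °C; nearly all actives have a fitted effect of over 70% in size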
Mammal cell tox: qHTS Assay for Inhibitors of Fructose-1,6-bisphosphate Aldolase from Giardia Lamblia: Mammalian cellular toxicity | shares compounds with Giardia FBPA inh-1 | mammalian cell viability counter-screen, qHTS | Potency, µM (top dose mostly 57.5 µM), inactives show at the top dose viability change, negative = toxicity, usual class: inhibitors | actives 4% (n = 1,500);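 further: Chinese hamster ovary cells used as mammalian cytotoxicity surrogate; viability measured as cellular ATP by luminescence; compound exposure lasted 48 h before reading; nearly all actives have a fitted effect of over 60% in size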
Giardia FBPA inh-2: qHTS Assay for Inhibitors of Fructose-1,6-bisphosphate Aldolase from Giardia Lamblia: Primary screen confirmation | Potency, µM (doses to about 57.5 µM), for the others: at the top dose activity change, negative = inhibition, usual class: inhibitors | shares compounds with Giardia FBPA inh-1 | AID 2787, 2010 | purified Giardia aldolase enzyme activity, qHTS | actives 5% (n = 1,500); further: nearly all actives have a fitted effect of over 45% in size
Rabbit aldolase: qHTS Assay for Inhibitors of Fructose-1,6-bisphosphate Aldolase from Giardia Lamblia: Rabbit FBPA Selectivity. shares compounds with Giardia FBPA inh-1. Rabbit muscle FBPA enzyme inhibition, selectivity counter-screen. Potency, µM (top dose mostly 57.5 µM), for the others: at the top dose activity, negative = inhibition, most hits filed as inhibitors. actives 4% (n = 1,500); further: nearly all actives have a fitted effect of over 60% in size
Target sequence (P00883 whole entry, looked up): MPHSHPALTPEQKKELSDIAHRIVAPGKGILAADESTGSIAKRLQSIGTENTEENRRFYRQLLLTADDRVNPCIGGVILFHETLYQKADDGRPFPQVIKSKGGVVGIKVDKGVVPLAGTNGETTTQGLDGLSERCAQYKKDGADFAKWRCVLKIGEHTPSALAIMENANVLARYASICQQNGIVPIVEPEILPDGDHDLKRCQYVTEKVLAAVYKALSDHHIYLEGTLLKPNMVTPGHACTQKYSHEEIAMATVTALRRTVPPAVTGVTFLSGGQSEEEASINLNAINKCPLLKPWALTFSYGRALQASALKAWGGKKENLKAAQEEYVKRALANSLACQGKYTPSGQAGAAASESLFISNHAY
GAPDH counter: qHTS Assay for Inhibitors of Fructose-1,6-bisphosphate Aldolase from Giardia Lamblia: Coupling assay counterscreen confirmation. shares compounds with Giardia FBPA inh-1. GAPDH coupling enzyme counterscreen, biochemical, qHTS. Potency, µM (series often up to 57.5 µM), for the others: at the highest dose activity change, negative = inhibition, hits mostly inhibitors. actives 6% (n = 1,500). AID 2795, 2010; further: nearly all actives have a fitted effect of over 55% in size
Numbers without * were called inactive; ? = inconclusive; / = no result given; [ ] = another dose, or the depositor's remark. The list is not random: actives were taken first. Their share in the collection is about 0.95%. Unless noted, the call rests on the fitted dose curve; in most records, active means well fitted curve in the direction sought with a large enough effect; inconclusive means small, poorly fitted or top-dose-only effect, or another doubt; inactive means no such curve, though single readings can be large; an effect the other way counts as inactive or inconclusive. On the % scale 0 is the no-effect control and ±100 the full control effect; potency means the concentration at half of the fitted maximal effect.

SMILES	LmPK inhibitor	TbPYK inhibitor	RE007 growth inh	Giardia FBPA inh-1	Giardia growth	Mammal cell tox	Giardia FBPA inh-2	Rabbit aldolase	GAPDH counter
Cc1ccc2nc(C)/c(=N\O)c(C)nc2c1	-3%	-12%	7%	/	/	/	/	/	/
Cc1ccc(C(=O)c2no[n+]([O-])c2C(=O)c2ccc(C)cc2)cc1	2%	-5%	32µM*	16µM*	-5%	-2%	-7%	?	-27%
N#Cc1c(-c2ccc(F)cc2)cc(-c2ccccc2)nc1SCC(=O)NCC(=O)O	1%	-19%	17%	7.1µM*	21%[38.3 µM]	15%	-2%	6%	15%
CCOc1ccc(CNc2ccc(N3CCCC3)cc2)cc1	1%	-20%	-25%	0.5µM*	-14%[38.3 µM]	-11%	?	?	?
Cc1ccc(O)c(N)c1	/	-8%	-26%	/	/	/	/	/	/
COc1ccc(-c2csc(N(CCCN(C)C)C(=O)c3ccccc3F)n2)cc1	2%	9%	-17%	28µM*	-25%	-13%	3%	9%	8%
CCOC(=O)C1CCCN(Cc2ccc(OCc3ccccc3)cc2)C1 (stereo unspecified)	-2%	4%	-13%	28µM*	1%[10.4 µM]	21%	12%	8%	-7%
O=c1cnnc(N/N=C/c2ccccn2)[nH]1	-2%	-17%	-18%	0.79µM*	2%[38.3 µM]	?	4%	-5%	-16%
COc1cc(CNc2ccc(N3CCCC3)cc2)cc(Cl)c1OC	-7%	?	-14%	1.8µM*	-30%	-27%	18µM*	32µM*	?
COc1ccc(-c2cc(CNS(=O)(=O)c3ccc(NC(C)=O)cc3)on2)cc1	-3%	-1%	-11%	/	/	/	/	/	/
OCC1OC(OC2C(CO)OC(OC3C(CO)OC(O)C(O)C3O)C(O)C2O)C(O)C(O)C1O (stereo unspecified)	/	0%	/	/	/	/	/	/	/
COCC1=Cc2cc3c(cc2C(C(C(=O)OC)C(=O)OC)N1C(=O)OC)OCO3 (stereo unspecified)	-13%[11.5 µM]	/	/	3%	/	/	/	/	/
Cc1nc(NC(=O)CN2CCN(c3ccccc3F)CC2)sc1C(=O)N(C)C	5%	3%	-18%	3.2µM*	0%[10.4 µM]	-1%	4%	5%	-13%
Cc1[nH]n(-c2ccccc2)c(=O)c1C(c1ccc(C(=O)O)cc1)c1c(C)[nH]n(-c2ccccc2)c1=O	4%	-11%	-2%	-17%	/	/	/	/	/
O=C(C1CCCN(Cc2ccccc2[N+](=O)[O-])C1)N1CCCC1 (stereo unspecified)	-4%	6%	-16%	28µM*	?	3%	5%	4%	-1%
COc1ccc(OC)c(C2CC(=O)N3CN(c4cccc(Cl)c4)CSC3=C2C#N)c1 (stereo unspecified)	5%	?	-11%	3.5µM*	21%	5%	-17%	-24%	-19%
O=C(N/N=C/c1ccc(O)c(O)c1O)/C(=C/c1ccc([N+](=O)[O-])cc1)NC(=O)c1ccccc1	-3%	-11%	-8%	6.3µM*	?	-12%	?	?	?
CCCCN1CCC2C=CCC(C(=O)O)C2C1=O (stereo unspecified)	/	/	/	1%	/	/	/	/	/
Cc1snnc1C(=O)NC(=S)Nc1ccccc1	2%	-4%	-12%	13µM*	26%	10%	4%	16%	2%
CCOc1ccccc1NC(=O)C(CC)Sc1nc2ccncc2[nH]1 (stereo unspecified)	1%	5%	-14%	14µM*	-14%[10.4 µM]	4%	-6%	0%	2%
CC(=O)SC[C@@H](C)C(=O)N1CCC[C@H]1C(=O)N[C@@H](Cc1ccccc1)C(=O)O	/	-4%	/	/	/	/	/	/	/
CC(=O)NCCNc1nc2cc(-c3ccccc3C)sc2c(=O)n1C	/	1%	32%	/	/	/	/	/	/
Nc1ccc(-c2nc3ccc(C(=O)O)cc3s2)cc1	?	?	-8%	-15%	/	/	/	/	/
CCOC(=O)Cc1c(C)nc(N)[nH]c1=O	3%	1%	14%	10%	/	/	/	/	/
CN(C)c1ncc2nc(-c3ccc(Cl)cc3)c(=O)n(C3CC3)c2n1	/	4%	/	-1%	/	/	/	/	/
SMILES	LmPK inhibitor	TbPYK inhibitor	RE007 growth inh	Giardia FBPA inh-1	Giardia growth	Mammal cell tox	Giardia FBPA inh-2	Rabbit aldolase	GAPDH counter
Cc1ccc(-c2cc(C3C4C=CCCC4(C)C(=O)N3Cc3ccccc3)ccc2F)cc1 (stereo unspecified)	/	/	/	1%	/	/	/	/	/
CN(C)CCNC(C(=O)Nc1cccc(C(F)(F)F)c1)c1ccccc1 (stereo unspecified)	0%	2%	8%	18µM*	-8%	-8%	1%	1%	6%
O=C(c1cccnc1)N1CCN(C/C=C/c2ccccc2)CC1	-1%	1%	-9%	4%	/	/	/	/	/
O=C(CNCc1cccnc1)Nc1cc(C(F)(F)F)ccc1N1CCOCC1	-16%	-13%	6%	7.9µM*	?	-11%	-3%	-4%	4%
CCOC(=O)c1cc(-c2ccccc2)n(CC(=O)NC2CCC(C)CC2)c1C (stereo unspecified)	/	-8%	/	/	/	/	/	/	/
CCN1CCN(C(=S)c2ccc(Br)cc2)CC1	-1%	?	4%	/	/	/	/	/	/
CCn1ncc(NC(=S)Nc2ccc3c(c2)OCO3)c1C(N)=O	2%	-7%	-8%	18µM*	-20%[10.4 µM]	-12%	-23%	-10%	-9%
CCOC(=O)C1CCCN(CC(=O)c2ccc(F)cc2)C1 (stereo unspecified)	0%	3%	-6%	16µM*	5%	5%	4%	5%	17%
